Results on 30 molecules are retold here after PubChem BioAssay (EPA / NIEHS).

Each structure is given as a SMILES string. Inconclusive results are not listed. Activity calls are given as the source filed them. The calls were made as follows: active = hit-call score of the fitted dose curve at least 0.9, where 1 is the maximum; inconclusive = response in the unintended direction; inactive = score below 0.9.

Read-out in the assay: organic anion transporter (SLCO1B1), SLCO1B1 (gene 10599)
Briefly: CLD_SLCO1B1_24hr: CellzDirect (CLD) Gene Expression Assay for organic anion transporter (SLCO1B1) at 24 hours (AID 2283690). As to the method: CLD_24hr is a cell-based, multiplexed-readout assay that uses hepatocyte, a human liver primary cell, with measurements taken at 24 hours after chemical dosing in a 96-well plate.CLD_SLCO1B1_24hr is one of 16 assay component(s) measured or calculated from the CLD_24hr assay. It is designed to make measurements of mRNA induction, a form of inducible reporter, as detected with chemiluminescence signals by Quantitative Nuclease Protection Assay (qNPA) technology.Data from the assay component CLD_SLCO1B1_24hr was analyzed at the endpoint, CLD_SLCO1B1_24hr, in the positive analysis fitting direction relative to DMSO as the negative control and baseline of activity. Using a type of inducible reporter, gain-of-signal activity can be used to understand changes in the reporter gene as they relate to the gene SLCO1B1. Furthermore, this assay endpoint can be referred to as a primary readout. To generalize the intended target to other relatable targets, this assay endpoint is annotated to the transporter intended target family, where subfamily is organic anion transporter.
Human hepatocyte cultures were treated daily for two consecutive days with fresh dosing solutions containing appropriate concentrations of the 320 ToxCast chemicals (chemical identities were blinded to CellzDirect and other ToxCast collaborators), vehicle control (0.2% DMSO), and positive control inducers as summarized in Table 1. Due to the large number of treatment groups and chemicals examined, the ToxCast chemicals were divided into two groups (spanning two independent cultures of hepatocytes from separate donor preparations (Hu778: ToxCast plates 1 and 2; Hu776: ToxCast plates 3 and 4). Each preparation of human hepatocyte cultures was treated with respective vehicle control, medium only control, set of six positive controls/reference chemicals for the five hepatic receptor pathways, and a subset of eight of the ToxCast chemicals (indoxacarb, pyrithiobac-sodium, norflurazon, cyhalofop-butyl, methomyl, thiram, acetochlor, and propiconazole). These replicate data, coupled with internal replicates designed within the blinded ToxCast chemical library, provided additional data to evaluate interindividual differences between hepatocyte preparations and their potential impact on chemical profiles.Cell morphology and integrity were evaluated using phase-contrast microscopy as an indicator of hepatocyte cell health (Tyson & Green, 1987). Cultures for each treatment group (i.e., media, vehicle [0.2% DMSO], positive control inducers [multiple concentrations], and the ToxCast chemicals [multiple concentrations]) were observed and cell morphology was assessed relative to vehicle control cultures at each harvest time point (0, 6, 24, or 48 h). […] Images were evaluated at the conclusion of the study to assess changes in cell integrity and account for the effects of chemical exposure on uncharacteristic changes in concentration-dependent gene expression profiles. The results from these determinations of apparent cytotoxicity were annotated (yes/no) alongside the corresponding qNPA data for reference.At the conclusion of each treatment period, hepatocyte cultures (96-well) were washed with 1 volume of HBSS, lysed by addition of 25 ul ArrayPlate lysis buffer (HTG, Tucson, AZ), and 70 ul/well of Denaturation Oil, denatured by incubation at 95C for 10 min, and frozen at approximately -70C until analysis by nuclease protection assay (qNPA) (Roberts et al., 2007). For qNPA analysis, cell lysates were thawed at 50C for approximately 30 min, qNPA probes were added, and samples were incubated at 95C for 10 min to begin the detection process by denaturing the target RNA, dissociating the duplexes and secondary structure hybridization. At the conclusion of the hybridization period, S1 nuclease reagent was added to each sample to digest all nonprotected nucleotides at 50C for 60-90 min. […]
Regarding `Cc1cnc(C2=NC(C)(C(C)C)C(=O)N2)c(C(=O)O)c1` (stereo not given), the outcome was inactive.

Take `COCC(C)N(C(=O)CCl)c1c(C)csc1C` (stereo not given): the molecule was classed as inactive.

Turning to `O=C(O)c1c(Cl)ccc2cc(Cl)cnc12`, the molecule was classed as inactive.

In the case of `CC(C)Oc1cccc(NC(=O)c2ccccc2C(F)(F)F)c1`, the result was inactive.

Take `COCC(=O)N(c1c(C)cccc1C)C(C)C(=O)OC` (stereo not given): the outcome was inactive.

Consider `O=c1n(Cl)c(=O)n(Cl)c(=O)n1Cl`, for which the outcome was inactive.

On to `COC(=O)NS(=O)(=O)c1ccc(N)cc1`, for which the result was inactive.

With `CCCC(=NOCC)C1=C(O)CC(CC(C)SCC)CC1=O` (stereo not given), the outcome was inactive.

Regarding `CCOP(=O)(OCC)Oc1nc(Cl)c(Cl)cc1Cl`, the molecule was classed as inactive.

For `CCCCC(C#N)(Cn1cncn1)c1ccc(Cl)cc1` (stereo not given), the result was inactive.

Take `Cc1c(COC(=O)[C@@H]2[C@H](/C=C(\Cl)C(F)(F)F)C2(C)C)cccc1-c1ccccc1`: the molecule was classed as inactive.

On to `CS(=O)(=O)c1cc(C(F)(F)F)ccc1C(=O)c1cnoc1C1CC1`, for which the call was inactive.

For `N#Cc1c(Cl)cccc1Cl`, the result was inactive.

As to `O=C1C2CC=CCC2C(=O)N1SC(Cl)(Cl)Cl` (stereo not given), the result was inactive.

As for `COP(=S)(OC)Oc1ccc([N+](=O)[O-])c(C)c1`, the molecule was called inactive.

For the molecule `COP(=O)(OC)O/C(C)=C/C(=O)N(C)C`, the molecule was classed as inactive.

In the case of `CSC(=O)c1c(C(F)F)nc(C(F)(F)F)c(C(=O)SC)c1CC(C)C`, the call was inactive.

On to `Clc1nc(Cl)nc(Nc2ccccc2Cl)n1`, for which the outcome was inactive.

As for `Cc1ccc(N=CN(C)C=Nc2ccc(C)cc2C)c(C)c1`, the result was inactive.

As to `CC1(C)CON(Cc2ccccc2Cl)C1=O`, the result was inactive.

On to `CCCN(CC)CC1COC2(CCC(C(C)(C)C)CC2)O1` (stereo not given), for which the molecule was classed as inactive.

Turning to `OC(c1ccc(Cl)cc1)(c1ccc(Cl)cc1)C(Cl)(Cl)Cl`, the molecule was called inactive.

For the molecule `Nc1c(Cl)c(F)nc(OCC(=O)O)c1Cl`, the molecule was classed as inactive.

As to `CN=C=S`, the outcome was inactive.

On to `CC(C)=CC1C(C(=O)OCc2coc(Cc3ccccc3)c2)C1(C)C` (stereo not given), for which the outcome was inactive.

As for `CO/N=C(/C1=NOCCO1)c1ccccc1Oc1ncnc(Oc2ccccc2Cl)c1F`, the outcome was inactive.

Turning to `CNC(=O)N(C)c1nnc(C(C)(C)C)s1`, the outcome was inactive.

On to `CCNC(=O)NC(=O)C(C#N)=NOC`, for which the result was inactive.

On to `Clc1cccc(C(Cl)(Cl)Cl)n1`, for which the molecule was called inactive.

`CC(C)N1C(=O)N(c2ccccc2)CSC1=NC(C)(C)C`: the call was inactive.
